Bioassay records: PubChem BioAssay, The Scripps Research Institute Molecular Screening Center
DAX1 inh-1: inhibits human nuclear receptor DAX1 | P51843 | HEK293 Gal4-DAX1 luciferase reporter, luminescence | inhibition, % at 6.75 µM | 340,000 tested, 0.99% active | AID 504766;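 active = inhibition above the mean over all tested compounds plus 3 SD, cut at about 4.2% in these data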;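 note: 0% = DAX1-transfected cells with DMSO and 100% = empty-vector control cells with DMSO; inhibition shows as a rise in luminescence from relieved DAX1 repression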
Target sequence (P51843 207-470 limits assumed): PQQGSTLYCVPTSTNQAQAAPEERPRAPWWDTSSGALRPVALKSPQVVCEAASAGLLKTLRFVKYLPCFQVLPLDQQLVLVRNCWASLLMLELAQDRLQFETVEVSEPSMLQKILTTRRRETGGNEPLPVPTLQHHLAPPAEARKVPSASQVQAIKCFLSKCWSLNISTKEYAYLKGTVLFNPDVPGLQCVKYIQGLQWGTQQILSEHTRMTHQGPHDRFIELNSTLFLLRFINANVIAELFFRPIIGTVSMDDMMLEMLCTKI
ssDAF12 agonist: activators of S. stercoralis DAF-12 nuclear receptor | HEK293 ssDAF-12/GRIP1 lit1-tk-luc reporter, luminescence; % of 3 µM dafachronic acid response | activation, % at 6.8 µM | 370,000 tested, 1% active;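 active = activation above the mean over all tested compounds plus 3 SD, cut at about 0.9% in these data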;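 note: 0% = DMSO-only wells and 100% = 3 µM delta7-dafachronic acid wells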
hgDAF-12 ag: agonists of H. glycines DAF-12 nuclear receptor; HEK293 GAL4-hgDAF12 UAS-luciferase reporter, agonist luminescence; normalized to butyrate control; AID 687014; activation, % at 6.8 µM; 370,000 tested, 1.8% active;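 active = activation above a cutoff set at the mean of all screened compounds plus 3 SD, cut at about 10% in these data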;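 note: 0% = DMSO wells and 100% = sodium butyrate wells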
DAX1 inh-2: DAX1 (NR0B1) inhibition, primary screen; 370,000 tested, 1.1% active; inhibition, % at 6.8 µM; HEK293T StAR-luciferase reporter, SF-1/DAX-1 repression relief;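 active = inhibition above the mean over all tested compounds plus 3 SD, cut at about 3.6% in these data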;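 note: 0% = DAX-1 cells with DMSO and 100% = cells lacking DAX-1 with DMSO; higher inhibition means more luminescence from relief of DAX-1 repression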
hcDAF-12 act: H. contortus DAF-12 activation, primary screen. activation, % at 6.8 µM. HEK293 hcDAF-12 lit1-tk-luc reporter, luminescence; 0% DMSO, 100% Δ7-dafachronic acid. 370,000 tested, 1.4% active;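 active = activation above the mean of all tested compounds plus 3 SD, cut at about 5.5% in these data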;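 note: 100% = response to 3 µM Δ7-dafachronic acid high control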
AHR activator: activators of human aryl hydrocarbon receptor; AHR-responsive luciferase reporter cells, luminescence; activation, % at 5 µM; P35869; 320,000 tested, 2.5% active; in the data active = activation above about 47%;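 note: 0% = vehicle wells and 100% = reference agonist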
* hit, by the source's call; x = no result shown; ! = not confirmed by another sample. This is a sample that favours compounds with a hit; in the whole collection about 5.7% have one here.

SMILES | DAX1 inh-1 | ssDAF12 agonist | hgDAF-12 ag | DAX1 inh-2 | hcDAF-12 act | AHR activator
CC(C)Cn1c(=O)c2sccc2n2c(CCCC(=O)N3CCC(N4CCCCC4)CC3)nnc12 | 2 | -1 | 3 | 1 | -1 | -3
Cc1ccc(C(=O)N/N=C\c2cc3c(cc2Br)OCO3)s1 | -1 | -1 | 1 | -1 | 2 | 47*
CCCSc1ccc(C(=O)Nc2ccc(Cl)cc2)cn1 | 0 | 0 | 5 | 0 | 4 | 60*
COc1cc(CN2CCc3c([nH]c4ccccc34)C2)cc(OC)c1 | 0 | -1 | 0 | 0 | 0 | 5
O=C(N/N=C1\CCCc2ccccc21)c1ccccc1Cl | 1 | -1 | 3 | 1 | 1 | 4
CCc1cccc(C)c1NC(=O)CN(C)Cc1ccc(Br)cc1 | 0 | -2 | -1 | -1 | -1 | -1
COc1ccc(C(=O)CSC2=C(C#N)C3(CCCCC3)C(C#N)=C(N)N2)cc1 | 0 | -2 | 0 | -1 | 0 | 52*
CCN(c1ccc(NC(=O)c2cccc(S(=O)(=O)N3CCN(C)CC3)c2)cc1)C(C)C | -1 | -1 | -3 | -4 | -1 | 10
COc1cc(CCN(C(=O)c2cc3ccccc3[nH]2)C(c2ccccn2)c2nc3ccccc3[nH]2)cc(OC)c1 (configuration not stated) | x | 1.1* | 0 | 0 | 4 | x
Cc1cccnc1CCNC(=O)CCc1nnc(CCc2ccccc2)o1 | 4.7* | 0 | 1 | -1 | 1 | 1
COc1ccc(OC)c(Nc2cc(C)nc3nc(C)nn23)c1 | 1 | -1 | 2 | -1 | -3 | 2
Cn1c(=NC(=O)c2ccccc2[N+](=O)[O-])sc2cc(S(C)(=O)=O)ccc21 | 2 | 0 | 12* | 4.3* | 5 | 21
NCCS(=O)(=O)NC1CCCCC1 | -1 | -1 | 3 | 0 | 0 | -1
Cc1sc2nc(C3CCCCC3)nc(SCC(=O)N3CC(=O)Nc4ccccc43)c2c1C | 1 | 1.2* | 3 | 0 | 0 | -1
CC(=O)Cc1cc(O)c2ccccc2c1OC(=O)c1ccc(Br)cc1 | -1 | 1 | 1 | -1 | 1 | 69*
CC(C)C(NC(=O)c1ccccc1F)C(=O)Nc1ccc2c(c1)OCO2 (configuration not stated) | -1 | -1 | -2 | 0 | 0 | 11
CCOC(=O)[C@@]12CCC3=C1N(CCC3)C(=O)[C@H](CC(=O)NCCc1ccccc1OC)C2 | x | 0.9* | -2 | -1 | -3 | x
O=C(Cc1ccc(Cl)cc1)NNC1CC(=O)N(c2ccc3ccccc3c2)C1=O (configuration not stated) | 3 | 1 | 3 | 1 | 2 | 5
COC(=O)c1c(C)oc(C)c1S(=O)(=O)NCc1ccc(OC)cc1 | -2 | 0 | 1 | 0 | -1 | -2
COCCOC(=O)C1=C(C)NC2=C(C(=O)CC(c3cccs3)C2)C1c1ccsc1 (configuration not stated) | 0 | -1 | -3 | -1 | -2 | 50*
CCC1CCCCN1C(=O)CSc1nnc2nc(C)cc(C)n12 (configuration not stated) | 0 | -2 | 1 | 4.0* | 0 | 1
COc1ccc(C(=O)Nc2nc(N)n(-c3ccccc3)n2)cc1OC | 1 | 0 | -2 | 0 | -1 | 3
Cc1cc(C)nc(NS(=O)(=O)c2ccc(NC(=O)CSc3ncn[nH]3)cc2)n1 | 5.8* | -1 | -2 | 0 | -1 | 2
COc1ccc(CNC(=O)c2ccc(Cl)c(NC3=NC4CS(=O)(=O)CC4S3)c2)cc1 (configuration not stated) | -1 | -1 | 11* | -1 | -1 | 1
NC(=O)C1(Nc2ccc(-c3ccc(Cl)cc3)cc2)CCCC1 | -1 | -1 | 2 | 0 | 0 | x
SMILES | DAX1 inh-1 | ssDAF12 agonist | hgDAF-12 ag | DAX1 inh-2 | hcDAF-12 act | AHR activator
O=C(Nc1ccc(F)cc1)c1cccc2ccccc12 | 0 | 0 | 0 | 0 | 1 | 57*
CCOC(=O)c1ccc(NC(=O)CSc2nc(NC(=O)c3ccccc3)c3c(C)c(C)oc3n2)cc1 | -2 | 0 | 0 | 0 | -1 | 1
CC(=O)c1cnc(Nc2cccc(Cl)c2Cl)s1 | 3 | 0 | 13* | 2 | 2 | 3
O=C(NC(=S)Nc1ccccc1O)c1ccc(-c2ccc(Cl)cc2)o1 | 1 | 0 | -2 | 1 | 2 | 67*
CCOC(=O)C(c1nc2ccccc2[nH]1)n1c(-c2ccccn2)nc2ccccc21 (configuration not stated) | x | 0 | 8 | 2 | 6.5* | x
COc1ccc(C2CC(c3ccccc3O)=NN2c2ccccc2)cc1 (configuration not stated) | 0 | -1 | -2 | 0 | 3 | 1
COc1ccccc1C(=O)NCCC(=O)Nc1ccc(C)cn1 | 0 | 0 | 1 | 3 | 5.7* | 23
CCCCOC(=O)C1=C(C)Nc2nnnn2C1c1ccccc1Cl (configuration not stated) | -1 | -2 | -4 | -1 | -2 | -1
COc1ccc(C2=CSC3=NCCN23)cc1OC | 1 | -2 | -2 | 0 | -2 | 0
Cc1ccc(N/C=C(\C#N)c2ccc(OCCCF)cc2)cc1 | 1 | -1 | 0 | 0 | 0 | 53*
CNCc1cc(C)n(-c2cc(S(=O)(=O)N3CCOCC3)ccc2N2CCCC2)c1C | 0 | -1 | -1 | 0 | -1 | x
CCCCCCc1cc2cc(C(N)=O)c(=N)oc2cc1O | x | x | x | x | x | 9
Cc1cc(C)c2nc(NC(=O)c3cc(C)on3)sc2c1 | -1 | -2 | -6 | -1 | -3 | -6
CCC(=O)N1CCc2cc(S(=O)(=O)CCC(=O)Nc3ccc(C(C)=O)cc3)ccc21 | -1 | -1 | 3 | -1 | 0 | 0
COc1ccc(-c2cccc(NC(=O)c3ccco3)c2)nn1 | 0 | -2 | 1 | -3 | -2 | 7
C/C(=N\Nc1nc(C)cc(C)n1)c1ccc(C)o1 | x | 0 | 0 | 0 | -1 | 27
N#CC1=C(N2CCOCC2)/C(=C\c2ccccc2)CC1 | 0 | -1 | 0 | -2 | 1 | 49*
O=C(CSc1nnc(-c2ccccc2Br)o1)N1CCOCC1 | 3 | 0 | 8 | 1 | 4 | 9
CC(C)OC(=O)CC(=O)CSc1nc2c(cc1C#N)CCCCC2 | 4 | 0 | 9 | 2 | 1 | 8
O=C1CC(NNc2ccccc2)C(=O)N1c1ccccc1 (configuration not stated) | 2 | 0 | 0 | 1 | 6.3* | 7
Cc1ccc2oc(C(=O)N(C)Cc3ccon3)c(C)c2c1 | 3 | 0 | 10 | 2 | 6.5* | 8
COc1cc(/C=N/NS(=O)(=O)c2ccc(C)cc2)ccc1OCc1ccc(C(=O)O)cc1 | -6 | 0 | 13* | 3 | 3 | 0
Cc1ccc(C2NNC(=O)C2NC(=O)c2ccccc2)cc1 (configuration not stated) | 4.5* | -1 | 5 | 1 | 1 | 8
COc1ccc(CNC(=O)COC(=O)c2ccccc2OCC(=O)Nc2ccc(SC(F)F)cc2)cc1 | 6.5* | -1 | 2 | 1 | 1 | 0
Cc1nc2ccccc2c2c(N)cccc12 | 1 | -1 | 3 | 0 | -1 | x
